# Measured values as given in ChEMBL document CHEMBL4888484, “Replenishing the malaria drug discovery pipeline: Screening and hit evaluation of the MMV Hit Generation Library 1 (HGL1) against asexual blood stage Plasmodium falciparum ,using a nano luciferase reporter read-out” (2022).
# The whole screen tested about 4,800 compounds, of which about 420 (8.8%) showed an effect of 50% or more. Many of the other results were omitted from the sample, so strong results are more common in it than they were.
# System: Plasmodium falciparum
# Test: Confirmatory screen in NF54 nanoGlo assay, in single point, at 2uM, 72h
# Assay type: functional, Erythrocyte
# Details: timepoint 72 hour
row,Structure (SMILES),% Inhibition [%]
1,Cc1c(C2CC2)n[nH]c1NC(=O)C1CC1c1ccccc1 (stereo unspecified),-1
2,O[C@H]1CNCC[C@@H]1Nc1cc(-c2ccccc2)nc2ccccc12,46
3,C=CCNC(=O)N1CCC(c2nc(C)ccc2C(=O)N2CCCC2)CC1,-2
4,c1ccc(NC(Nc2nnn[nH]2)=C(c2ccccc2)c2ccccc2)cc1,0
5,Cc1nc2ccccc2n1CCC(=O)N1CCN(Cc2ccc3c(c2)OCO3)CC1,2
6,CCOC[C@@H](O)CN(Cc1c(C)nn(-c2ccccc2)c1Oc1cccc(C)c1)C1CC1,10
7,CCC(C)(C)c1ccc(OCC(=O)Nc2cccc(C(=O)CC(=O)Nc3ccc(Oc4ccccc4)cc3)c2)c(C(C)(C)CC)c1,-4
8,Cn1cc(C(C(=O)O[C@@H]2C[C@@H]3CC[C@@]2(C)C3(C)C)c2cn(C)c3ccccc23)c2ccccc21,0
9,O=C(O)C1C2C=CC(O2)C1C(=O)NC1CCCc2ccccc21 (stereo unspecified),-4
10,CC(C)c1ccc(-c2nc(CN3CCCCC3)cc(CN3CCCCC3)c2O)cc1,96
11,CCCn1cc(CNc2nnc(C(C)(C)C)o2)cn1,-5
12,Cc1nc[nH]c1CN1CCN(C(=O)CCC(C)C)[C@H]2CS(=O)(=O)C[C@H]21,0
13,COc1ccc(NC(=O)CCC(=O)N2CCc3ccccc3C2)cc1,3
14,Cc1c(C)n(CC(O)CNC(C)c2ccccc2)c2c(Cl)cccc12 (stereo unspecified),64
15,COc1ccc(-c2cc(C(=O)N[C@H]3CCN(c4ccc(=O)n(C)n4)C3)c(C)n2C)cc1,62
16,COCCNc1nc(-c2ccccc2OC)c2c(N)n(-c3ccc(F)cc3)nc2n1,-6
17,Cc1ccc(-c2nn[nH]n2)cc1-n1cccn1,-2
18,CCN1CCC(NC(=O)CCc2c[nH]c3ccccc23)CC1,4
19,OC(CNC1CCCNc2ccccc21)c1ccc(Cl)s1 (stereo unspecified),58
20,COc1cc(C(=O)NC2CCCCC2)cc2occc12,-8
21,Cc1nn(C)c2c(N3CCOCC3)nc(C3CC3)nc12,-8
22,O=C(Nc1ccc(OC2CCC2)c(F)c1)N1CC[C@H](O)C1,-2
23,COc1ccc(-c2nccn3cc(C(=O)N4CCN(c5cccc(OC)c5)CC4)nc23)cc1,-6
24,CC1CCC(NC(=O)C(c2ccccc2)c2ccccc2)CC1 (stereo unspecified),10

row,Structure (SMILES),% Inhibition [%]
1,CCn1cc(NC(=O)CCn2ncc3c(Cl)cccc32)cn1,-6
2,CC1(C)C[C@@H](NC(=O)c2cc3[nH]cnc3cc2F)CCO1,7
3,Cc1nnc(NC(=O)c2cc(N3CCCC3)ncn2)s1,14
4,COc1cccc(N2CCN(C3=NC(=O)[C@@H](C#N)C4(CCCC4)N3)CC2)c1,2
5,CC(C)(NCCc1c[nH]c2ccccc12)c1nnnn1Cc1cccnc1,3
6,COc1ccc(C(=O)N2CC[C@H](CC(=O)N3CCOCC3)C2)cc1,-9
7,N#Cc1ccc(S(=O)(=O)N2C3CCC2CC(O)C3)o1 (stereo unspecified),-11
8,COc1ccc(CNCCC2C(C)CN(C)C(C)C2Cc2ccccc2)cc1 (stereo unspecified),59
9,COc1ccc2cc3n(c2c1)C[C@](C(=O)NC1CCCCCC1)(c1ccccc1)N(Cc1ccccc1F)C3=O,-17
10,Cc1ccc(O)c(CNc2ccc3c(c2)OCC3(C)C)n1,-7
11,CCCCC[C@H](C)NC(=O)CCC(=O)Nc1cccnc1,-11
12,COCCNC(=O)c1ccc(-n2nc(-c3nnc(C)o3)c(C)c2-c2ccc(OC)cc2)cc1,46
13,Cc1cc(N2C(=O)CCS2(=O)=O)cc(C)c1S(=O)(=O)NCc1ccccn1,2
14,Cc1ccccc1C(=O)Cc1ncc[nH]1,75
15,O=C(Nc1ccn(Cc2cccnc2)n1)c1ccc(-c2ccccc2F)o1,-2
16,CC(C(=O)Nc1nccs1)N1CCCC(c2ccn[nH]2)C1 (stereo unspecified),50
17,COc1cccc(-c2nn(-c3nc(-c4ccccc4)cc(C(F)(F)F)n3)c(-c3cccc(OC)c3)c2Cl)c1,54
18,COc1ccc(-n2ncc(Oc3cccc(C)c3)c(Nc3cccc(C(=O)NCc4ccc(F)cc4)c3)c2=O)cc1,50
19,CCOC(=O)n1c(=O)[nH]c2ccc(Br)cc21,-10
20,CC(c1ccccc1)N1C(=O)c2ccccc2C1c1c[nH]c2ccccc12 (stereo unspecified),23
21,C=CCN1CCN(c2nccn3nc(-c4ccc(Cl)cc4)cc23)CC1,-3
22,COc1ccc(-c2noc(Cn3c(=O)c4ccccc4n(CC(=O)Nc4cc(Cl)ccc4C)c3=O)n2)cc1,-3
23,CC1(C)OCc2cc(CNc3ccc4oc(=O)[nH]c4c3)ccc2O1,93
24,c1ccc(N2CCN(C3CCN(Cc4ccncc4)CC3)CC2)cc1,-6

row,Structure (SMILES),% Inhibition [%]
1,Cc1cc(C)c(NC(=O)c2nnn(CC(=O)NCc3ccc(F)cc3)c2C)c(C)c1,-9
2,O=C(CCC(=O)Nc1cccnc1)NCc1ccc2c(c1)OCO2,-2
3,O=C(Nc1ccc(C2(c3ccc(NC(=O)c4ccc(F)cc4)cc3)c3ccccc3C(=O)c3ccccc32)cc1)c1ccc(F)cc1,67
4,O=C(NCc1ccccc1OC1CCC1)N(CCO)C1CC1,-2
5,C[C@](O)(CNC(=O)Cn1nc2ccccn2c1=O)c1cccs1,-1
6,CC(C)NC(=O)c1ccc(CN2C(=O)COc3ccc(C(=O)COc4ccc(F)c(F)c4)cc32)o1,4
7,COc1cc(CNC2CCCCC2)cc(Br)c1OCc1ccccc1Cl,5
8,O=C1CC(c2cccc(Br)c2)N(S(=O)Oc2ccccc2)c2ccccc21 (stereo unspecified),4
9,COC(=O)[C@@H](NC(=O)NC1CCCCC1)C(C)(C)C,-2
10,COc1ccc(-[n+]2c(-c3ccccc3)cn3c2CCC3)cc1,77
11,Cc1cccc(NC(=O)c2c(C)sc3ncnc(N4CCCCC4)c23)c1C,10
12,Cc1c(C)n(C[C@H](O)Cn2c(C(F)(F)F)nc3ccccc32)c2c(Cl)cccc12,-6
13,C[C@H]1CCCN(C(=O)CNC(=O)Cc2ccccc2)CC1,-9
14,O=C(Nc1ccc(-n2cncn2)cn1)c1cscn1,-18
15,COc1ccc(CCNC(=O)c2cc3c(=O)[nH]c(C)cn3n2)cc1OC,67
16,CC[C@H](C)[C@H](NC(=O)c1ccc(Br)c(F)c1)C(=O)O,-8
17,Cc1ccc(S(=O)(=O)N2CCN(S(C)(=O)=O)C2)cc1,0
18,COc1ccc(-[n+]2c(-c3ccc(-c4ccccc4)cc3)cn3c2COCC3)cc1,66
19,COC(=O)c1nc2ccccc2c(-c2cn(-c3ccc(C(F)(F)F)cc3)nn2)c1C(=O)OC,1
20,CCN(CC)C(=O)c1cnc2snc(C)c2c1N1CCC(C(=O)Nc2c(C)cc(C)cc2C)CC1,57
21,O=C1C[C@H](c2cccnc2)c2cnn(C3CCCC3)c2N1,6
22,Fc1ccc(C2=C[C@@H](c3ccc(Cl)cc3)N3N=C(c4ccc(Cl)cc4)NC3=N2)cc1,99
23,COCCc1cc(NC(=O)Nc2sc(-c3ccccc3)nc2C)n(C)n1,14
24,C#CCOCC(O)CN(Cc1c(-c2ccccc2)noc1N1CCC(C)CC1)CC1CCCO1 (stereo unspecified),-17

row,Structure (SMILES),% Inhibition [%]
1,CN(C)/C=C/c1cc(C#N)c(C#N)cc1Br,-4
2,O=C(CN1C=CCC=C1c1nc(-c2ccc(Br)cc2)cs1)c1ccccc1,35
3,Cc1ccnc2nc(C(=O)N(C)c3ccc(Cl)cn3)nn12,16
4,Cn1c(Cc2n[n+]3c(-c4ccccc4)cc(-c4ccccc4)nc3n2C)n[n+]2c(-c3ccccc3)cc(-c3ccccc3)nc12,99
5,CC(C)c1nc(C2CN(C(=O)Nc3ccc(F)c(Cl)c3)C2)n(C)n1,4
6,CC(C)Cn1ncnc1COC(=O)c1cccnc1,-1
7,CCCCCc1c(C)nc2[nH]n(-c3ccccc3)c(=O)c2c1O,-19
8,Cn1nnnc1NC/C=C/c1ccccc1,-4
9,O=S(=O)(c1ccccc1)N1CCN(S(=O)(=O)c2ccc(Cl)cc2)C1,2
10,Cc1ccccc1Cn1nc2ccc(S(=O)(=O)N3CCOCC3)cn2c1=O,4
11,CC(C)C1(CNC(=O)C(=O)c2cc(S(N)(=O)=O)cn2C)CC1,-3
12,CCOc1cc(CNc2cccc3ccccc23)cc(Br)c1OCC(=O)NC(C)(C)C,89
13,O=S1(=O)NC(c2ccccc2)(c2ccccc2)c2ccccc21,1
14,CC(=O)Nc1cccc(C#CCN2CCN(c3ccc(F)cc3)CC2)c1,-5
15,Clc1cccc(N2CCN(Cc3ccc(OC4CCNCC4)cc3)CC2)c1,27
16,Cn1ccc2cccc(NC(=O)N3CC(C)(CO)C3)c21,1
17,COc1ccc(C)cc1NC(=O)c1nn(-c2ccccc2)c2ccccc2c1=O,17
18,Cc1cccn(Cc2nnnn2C2CC2)c1=O,3
19,CN(C(=O)Cc1cc(Br)ccc1F)c1nncn1C,9
20,COc1ccc2c(c1)CCN2S(=O)(=O)c1ccc2c(c1)OCCO2,-4
21,O=S(=O)(Nc1cccc2cccnc12)c1cccs1,60
22,COc1ccnc(CN2CCC[C@H](c3nc(-c4ccccc4)c[nH]3)C2)c1OC,67
23,Cc1cc2nnc(-c3nc4ccccc4[nH]3)c(N)n2n1,-10
24,COC(=O)C1NS(=O)(=O)c2ccc(Cl)cc2C1(O)c1ccccc1F (stereo unspecified),-5
